# From PubChem BioAssay AID652015 (National Center for Advancing Translational Sciences (NCATS), 2013)
# Records with an inconclusive call do not appear. Calls of active or inactive are those of the source. Calls follow the shape of the dose curve; as a rule, active = well fitted inhibition curve with a large enough effect; inconclusive = small, poorly fitted or top-dose-only effect; inactive = no such curve, though single readings can be large or run the other way.
# Target: Coelenterazine h 2-monooxygenase (Renilla reniformis) (UniProt P27652)
# Sequence (P27652 whole entry, looked up): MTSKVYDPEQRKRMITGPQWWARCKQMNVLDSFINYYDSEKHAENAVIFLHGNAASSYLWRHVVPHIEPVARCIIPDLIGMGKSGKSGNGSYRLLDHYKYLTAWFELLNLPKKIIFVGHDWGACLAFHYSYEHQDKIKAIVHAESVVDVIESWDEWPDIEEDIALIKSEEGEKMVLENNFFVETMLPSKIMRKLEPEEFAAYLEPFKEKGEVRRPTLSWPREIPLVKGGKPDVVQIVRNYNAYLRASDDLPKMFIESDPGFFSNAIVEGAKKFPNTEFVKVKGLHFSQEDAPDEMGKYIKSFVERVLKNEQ
# Test: qHTS Assay for Inhibitors of Sea Pansy Luciferase from the GSK Published Protein Kinase Inhibitor Set
# Excerpt: FLuc (firefly luciferase) is the prototypical bioluminescent reporter gene from Photinus pyralis.[1] The enzyme catalyzes the oxidation luciferin via luciferin-AMP to produce light. FLuc is used in cell-based reporter gene-based assays for screening small molecule chemical libraries. However, small molecule luciferase inhibitors present in most large chemical libraries are often enriched in the output of high throughput screens using this reporter sometimes complicating interpretation and candidate selection.
# RLuc is a bioluminescent reporter gene luciferase from Renilla reniformis, also known as the sea pansy. RLuc uses the luciferin substrate coelenterazine. […]
# Three microliters containing renilla luciferase substrate in buffer (final concentrations: 50mM Tris acetate, pH 7.5, 100uM NaCl, 0.01% Tween-20, 0.05% BSA, 5uM coelenterazine h) are dispensed into each well of a Greiner white, solid-bottom 1536-well format plate using a flying reagent dispenser (FRD). These assay plates were then treated with 23nL of compound or DMSO using a Kalypsys pin tool, which allows for delivery of a 7-point interplate titration of each compound to the assay plate (quantitative HTS), with final compound concentrations ranging from approximately 60uM to 300pM. […] Luciferase activity was then measured using an Envision plate reader (PerkinElmer), with an average incubation time of 2 min.
smiles,measurement,value
CNC(=O)Oc1cc(C)c(C=Cc2cncc(C(=O)NC)c2)c(C)c1,outcome,inactive
